{
  "source": "the supplement of paper PMC4723716",
  "test_system": "Plasmodium falciparum NF54 stage V gametocytes",
  "assay": "viability index relative to DMSO control (fraction); higher = less gametocyte killing",
  "details": "2.5 µM, incubation time: 72 h",
  "how_it_was_run": "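P. falciparum NF54 stage V gametocytes in serum-free screening medium (0.75% gametocytemia, 1.25% hematocrit, 10 µl) were incubated with compound at 2.5 µM in 1,536-well plates for 72 hr at 37°C under low oxygen. Then 3 µl of 2.5 µM MitoTracker Red CMXRos plus 0.13% saponin was added for one to two hours. One field per well was imaged, 20–70 µm2 red particles were counted, and the viability index was the count divided by the plate mean of DMSO wells.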",
  "key": {"[1]": {"details": "library set: Broad Institute DOS"}, "[2]": {"details": "library set: Broad Institute Blood Stage"}},
  "note": "± gives the uncertainty stated by the source. Over roughly 9,900 compounds, “viability index relative to DMSO control” has its median near 1; the lowest 2% begin near 0.85. The full list was thinned out, with the lowest values kept by preference.",
  "data": [
    {"smiles": "CC(C)(C)[S@@](=O)N1Cc2cc(C(=O)NC3CCC3)nc(-c3cccc(-c4ccccc4F)c3)c2[C@H]1CCO", "values": [
      {"measurement": "viability index", "setting": "[1]", "value": "1.02 ± 0.012"}
    ]},
    {"smiles": "CC(C)C[C@H]1COCc2cn(nn2)CC[C@@H](Cc2ccc(Cl)cc2)C(=O)N1", "values": [
      {"measurement": "viability index", "setting": "[1]", "value": "0.955 ± 0.036"}
    ]},
    {"smiles": "Cc1noc(C)c1C(=O)N(C)C[C@H]1OCc2ccccc2-c2ccccc2C(=O)N([C@@H](C)CO)C[C@@H]1C", "values": [
      {"measurement": "viability index", "setting": "[1]", "value": "1.01 ± 0.065"}
    ]},
    {"smiles": "O=C(Nc1ccc2c(c1)[C@@H]1C[C@H](CC(=O)N3CCc4ccccc4C3)O[C@@H](CO)[C@@H]1O2)c1ccc2c(c1)OCO2", "values": [
      {"measurement": "viability index", "setting": "[1]", "value": "0.991 ± 0.038"}
    ]},
    {"smiles": "CN(C)C(=O)[C@@H]1[C@@H](CO)[C@@H]2Cn3c(ccc(C4=CCCC4)c3=O)[C@H]1N2S(=O)(=O)c1cn(C)cn1", "values": [
      {"measurement": "viability index", "setting": "[1]", "value": "0.984 ± 0.045"}
    ]},
    {"smiles": "N#C[C@H]1N[C@H](CO)[C@@H]1c1ccc(C#Cc2ccccc2F)cc1", "values": [
      {"measurement": "viability index", "setting": "[1]", "value": "1.07 ± 0.076"}
    ]},
    {"smiles": "CC[C@H]1C/C=C/C[C@@H](C)Oc2ccccc2C(=O)N(C)[C@H](C)C(=O)N1.CC[C@H]1C/C=C\\C[C@@H](C)Oc2ccccc2C(=O)N(C)[C@H](C)C(=O)N1", "values": [
      {"measurement": "viability index", "setting": "[1]", "value": "1.04 ± 0.086"}
    ]},
    {"smiles": "CC(C)C#Cc1ccc([C@H]2[C@H]3CN(C(=O)Cc4ccccc4)CC(=O)N3[C@H]2CO)cc1", "values": [
      {"measurement": "viability index", "setting": "[1]", "value": "1.045 ± 0.0096"}
    ]},
    {"smiles": "Cc1ccccc1-c1ccc([C@H]2[C@H](CO)N3CCCCN(S(=O)(=O)Cc4ccccc4)C[C@@H]23)cc1", "values": [
      {"measurement": "viability index", "setting": "[1]", "value": "0.924 ± 0.034"}
    ]},
    {"smiles": "Cc1cccc(-c2ccc([C@H]3[C@H]4CN(S(=O)(=O)c5ccccc5F)CCCCN4[C@H]3CO)cc2)c1", "values": [
      {"measurement": "viability index", "setting": "[1]", "value": "0.973 ± 0.094"}
    ]},
    {"smiles": "Cc1ccccc1-c1ccc([C@@H]2[C@H](CO)N3CCCCN(S(=O)(=O)Cc4ccccc4)C[C@@H]23)cc1", "values": [
      {"measurement": "viability index", "setting": "[1]", "value": "0.74 ± 0.039"}
    ]},
    {"smiles": "Cc1cccc(-c2ccc([C@@H]3[C@@H](CO)N4CCCCN(S(=O)(=O)c5ccccc5F)C[C@H]34)cc2)c1", "values": [
      {"measurement": "viability index", "setting": "[1]", "value": "0.537 ± 0.053"}
    ]},
    {"smiles": "Cc1cccc(-c2ccc([C@H]3[C@@H](CO)N4CCCCN(S(=O)(=O)c5ccccc5F)C[C@@H]34)cc2)c1", "values": [
      {"measurement": "viability index", "setting": "[1]", "value": "1 ± 0.044"}
    ]},
    {"smiles": "Cc1ccccc1-c1ccc([C@H]2[C@@H](CO)N3CCCCN(S(=O)(=O)Cc4ccccc4)C[C@@H]23)cc1", "values": [
      {"measurement": "viability index", "setting": "[1]", "value": "0.991 ± 0.063"}
    ]},
    {"smiles": "Cc1noc(C)c1NC(=O)Nc1cccc2c1O[C@H](CN(C)Cc1ccc(C(=O)Nc3ccccc3N)cc1)[C@@H](C)CN([C@H](C)CO)C2=O", "values": [
      {"measurement": "viability index", "setting": "[1]", "value": "0.961 ± 0.023"}
    ]},
    {"smiles": "CNC[C@H]1OCCCC[C@@H](C)Oc2ccc(NC(=O)Nc3ccc(OC)cc3)cc2C(=O)N([C@@H](C)CO)C[C@@H]1C", "values": [
      {"measurement": "viability index", "setting": "[1]", "value": "0.965 ± 0.12"}
    ]},
    {"smiles": "Cc1cc(C(=O)Nc2ccc3c(c2)C(=O)N(C)[C@H]2CC[C@H](CC(=O)O)O[C@@H]2CO3)no1", "values": [
      {"measurement": "viability index", "setting": "[1]", "value": "0.927 ± 0.12"}
    ]},
    {"smiles": "C[C@@H]1CN([C@@H](C)CO)C(=O)c2cc(NS(=O)(=O)c3cccs3)ccc2O[C@@H](C)CCCCO[C@H]1CN(C)C(=O)c1ccncc1", "values": [
      {"measurement": "viability index", "setting": "[1]", "value": "1.07 ± 0.045"}
    ]},
    {"smiles": "COc1cccc(CN2CCCCN3[C@H](CO)[C@@H](c4ccc(C#Cc5cccnc5)cc4)[C@@H]3C2)c1", "values": [
      {"measurement": "viability index", "setting": "[2]", "value": "0.841 ± 0.06"}
    ]},
    {"smiles": "O=C(Nc1ccc(F)cc1)N1CC(=O)N2[C@H](C1)[C@H](c1ccc(C#Cc3cccnc3)cc1)[C@@H]2CO", "values": [
      {"measurement": "viability index", "setting": "[1]", "value": "1.08 ± 0.07"}
    ]},
    {"smiles": "O=C(Nc1cccc(F)c1)N1CCCCN2[C@H](C1)[C@H](c1ccc(C#Cc3cccnc3)cc1)[C@@H]2CO", "values": [
      {"measurement": "viability index", "setting": "[1]", "value": "0.836 ± 0.036"}
    ]},
    {"smiles": "O=C(Nc1ccc(F)cc1)N1CC(=O)N2[C@@H](CO)[C@H](c3ccc(C#Cc4cccnc4)cc3)[C@@H]2C1", "values": [
      {"measurement": "viability index", "setting": "[1]", "value": "1.11 ± 0.058"}
    ]},
    {"smiles": "O=C(Nc1cccc(F)c1)N1CCCCN2[C@H](CO)[C@H](c3ccc(C#Cc4cccnc4)cc3)[C@H]2C1", "values": [
      {"measurement": "viability index", "setting": "[1]", "value": "0.848 ± 0.034"}
    ]},
    {"smiles": "COCC#Cc1ccc([C@@H]2[C@H](CO)N3CCCCN(Cc4cccnc4)C[C@@H]23)cc1", "values": [
      {"measurement": "viability index", "setting": "[1]", "value": "1.03 ± 0.068"}
    ]},
    {"smiles": "COCC#Cc1ccc([C@@H]2[C@@H](CO)N3CCCCN(Cc4cccnc4)C[C@@H]23)cc1", "values": [
      {"measurement": "viability index", "setting": "[1]", "value": "1.06 ± 0.14"}
    ]},
    {"smiles": "O=C(Nc1cccc(F)c1)N1CCCCN2[C@@H](CO)[C@H](c3ccc(C#Cc4cccnc4)cc3)[C@@H]2C1", "values": [
      {"measurement": "viability index", "setting": "[1]", "value": "1.05 ± 0.075"}
    ]},
    {"smiles": "O=C(Nc1cccc(F)c1)N1CCCCN2[C@@H](CO)[C@@H](c3ccc(C#Cc4cccnc4)cc3)[C@@H]2C1", "values": [
      {"measurement": "viability index", "setting": "[1]", "value": "0.979 ± 0.089"}
    ]},
    {"smiles": "O=C(Nc1cccc(F)c1)N1CCCCN2[C@H](CO)[C@@H](c3ccc(C#Cc4cccnc4)cc3)[C@@H]2C1", "values": [
      {"measurement": "viability index", "setting": "[1]", "value": "1.07 ± 0.078"}
    ]},
    {"smiles": "O=C(Nc1cccc(F)c1)N1CCCCN2[C@H](CO)[C@@H](c3ccc(C#Cc4cccnc4)cc3)[C@H]2C1", "values": [
      {"measurement": "viability index", "setting": "[1]", "value": "0.8437 ± 0.0061"}
    ]},
    {"smiles": "O=C(Nc1cccc(F)c1)N1CCCCN2[C@H](CO)[C@H](c3ccc(C#Cc4cccnc4)cc3)[C@@H]2C1", "values": [
      {"measurement": "viability index", "setting": "[1]", "value": "1.05 ± 0.024"}
    ]},
    {"smiles": "CCCC(=O)Nc1ccc2c(c1)C(=O)N(C)C[C@@H](OC)[C@@H](C)CN(Cc1ccc(F)cc1)[C@@H](C)CO2", "values": [
      {"measurement": "viability index", "setting": "[1]", "value": "0.941 ± 0.11"}
    ]},
    {"smiles": "O=C(C[C@H]1CC[C@@H]2[C@H](COC[C@@H](O)CN2S(=O)(=O)c2ccc(F)cc2)O1)NCCN1CCCCC1", "values": [
      {"measurement": "viability index", "setting": "[1]", "value": "1.113 ± 0.0099"}
    ]},
    {"smiles": "COc1ccc(CN(C)C[C@@H]2OCc3cnnn3CCCC(=O)N([C@@H](C)CO)C[C@@H]2C)cc1", "values": [
      {"measurement": "viability index", "setting": "[1]", "value": "1.012 ± 0.0093"}
    ]},
    {"smiles": "CN1C(=O)c2cc(NC(=O)c3ccc(F)c(F)c3)ccc2OC[C@@H]2O[C@H](CC(=O)N3CCCCC3)CC[C@H]21", "values": [
      {"measurement": "viability index", "setting": "[1]", "value": "0.986 ± 0.14"}
    ]},
    {"smiles": "N#C[C@@H]1[C@@H](c2ccc(C#CC3(O)CCCC3)cc2)[C@@H](CO)N1C(=O)C1CCCCC1", "values": [
      {"measurement": "viability index", "setting": "[1]", "value": "1.11 ± 0.019"}
    ]},
    {"smiles": "O=C(Nc1ccc(C(F)(F)F)cc1)N[C@@H]1C=C[C@@H](CC(=O)N2CCCCC2)O[C@H]1CO", "values": [
      {"measurement": "viability index", "setting": "[1]", "value": "1.111 ± 0.008"}
    ]},
    {"smiles": "C[C@@H]1CN([C@H](C)CO)C(=O)c2cccc(NC(=O)Nc3ccc(F)cc3)c2O[C@H]1CN(C)S(=O)(=O)c1ccc(Cl)cc1", "values": [
      {"measurement": "viability index", "setting": "[1]", "value": "0.92 ± 0.22"}
    ]},
    {"smiles": "CNC(=O)C[C@@H]1CC[C@@H]2[C@@H](COc3ccc(NC(=O)c4ccccc4F)cc3C(=O)N2C)O1", "values": [
      {"measurement": "viability index", "setting": "[1]", "value": "1.13 ± 0.083"}
    ]},
    {"smiles": "COc1cccc(S(=O)(=O)N2CC[C@H]3[C@H](CO)Nc4ccc(C#Cc5cccnc5)cc4[C@H]32)c1", "values": [
      {"measurement": "viability index", "setting": "[1]", "value": "1.11 ± 0.082"}
    ]},
    {"smiles": "COc1ccc(C#Cc2ccc([C@@H]3[C@@H](CO)N4CCCCN(C(=O)Nc5cccc(F)c5)C[C@H]34)cc2)cc1", "values": [
      {"measurement": "viability index", "setting": "[2]", "value": "0.654 ± 0.049"}
    ]},
    {"smiles": "COc1ccc(NC(=O)N2CCCCN3[C@H](C2)[C@@H](c2ccc(-c4ccccc4F)cc2)[C@@H]3CO)cc1", "values": [
      {"measurement": "viability index", "setting": "[1]", "value": "0.981 ± 0.042"}
    ]},
    {"smiles": "O=C(Nc1ccc(F)cc1)N1CC(=O)N2[C@H](CO)[C@H](c3ccc(C#Cc4cccnc4)cc3)[C@H]2C1", "values": [
      {"measurement": "viability index", "setting": "[1]", "value": "1.1 ± 0.086"}
    ]},
    {"smiles": "O=C(Nc1cccc(F)c1)N1CCCCN2[C@H](C1)[C@@H](c1ccc(C#Cc3cccnc3)cc1)[C@@H]2CO", "values": [
      {"measurement": "viability index", "setting": "[1]", "value": "0.81 ± 0.05"}
    ]},
    {"smiles": "COc1ccc(NC(=O)N2CCCCN3[C@@H](CO)[C@@H](c4ccc(-c5ccccc5F)cc4)[C@@H]3C2)cc1", "values": [
      {"measurement": "viability index", "setting": "[1]", "value": "0.993 ± 0.011"}
    ]},
    {"smiles": "O=C(Nc1ccc(F)cc1)N1CC(=O)N2[C@H](CO)[C@H](c3ccc(C#Cc4cccnc4)cc3)[C@@H]2C1", "values": [
      {"measurement": "viability index", "setting": "[1]", "value": "1.028 ± 0.0039"}
    ]}
  ]
}
